Our source for the inhibition values is PubChem BioAssay AID1259417 (TB Discovery Research, Infectious Disease Research Institute, 2018).

A short description of this assay: M. tuberculosis growth inhibition, HTS (AID 1259417).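 Also: bacteria grown with compound for 5 days at 37 °C.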 To be noted: stronger effect = higher value, concentration not given here.
[1] abbreviates: M. tuberculosis DsRed fluorescence growth inhibition.
Where [2] appears, read: M. tuberculosis growth inhibition.

The structures appear in SMILES notation. About 760 (69%) of roughly 1,100 compounds were called active. No rule for the calls is given here. So high a share suggests a set chosen from earlier hits. The list shows a part of the results.

`CCOC(=O)Cn1cc(C=C(C#N)c2nc3ccc(OC)cc3[nH]2)c2ccccc21`: the inhibition reads like this: under setting [1], -3.18% (inactive); under setting [2], 0.813%.
For `CCOc1cc(CNC23CC4CC(CC(C4)C2)C3)ccc1OCc1cccs1`, in that order: 99.7% (active) and 95.9%.
For `CC(=NNc1nc(C)c(C)s1)c1ccc(Br)cc1` the same measures were 96.2% (active) and 89.4%.
For `CCOC(=O)C1=C(c2ccc(C)cc2)C(=O)c2ccccc2C1=O` the same measures were 14.4% (inactive) and 16.3%.
Regarding `Cc1cccc(Nc2nc(-c3ccccn3)cs2)n1`, the inhibition by setting is: under setting [1], 91.2% (active); under setting [2], 97.6%.
For `COc1ccc(Cl)cc1NC(=O)CC12CC3CC(CC(C3)C1)C2` the same measures were 10.7% (inactive) and 2.06%.
For the molecule `CCOC(=O)COc1ccc(C(=O)NC2CCCCC2)cc1`, the inhibition under setting [1] was 1.79% (inactive) and the inhibition under setting [2] stood at -15.3%.
As to `Cc1cc(N2CCCCC2)nc2ccc(NC(=O)c3ccc(Br)o3)cc12`, the inhibition was 0.712% (inactive) under setting [1] and -27.2% under setting [2].
For `CCOC(=O)COc1ccc2c(=O)cc(-c3ccccc3)oc2c1` the same measures were 89.6% (active) and 95.3%.
For `COC(=O)c1ccc(COC(=O)c2ccccc2Cl)cc1`, in that order: 0.593% (inactive) and 15.3%.
As to `Cc1cc(C)c2nc(NNC(=O)c3cc4ccccc4oc3=O)sc2c1`, the inhibition is 46.2% (active) under setting [1] and 86.5% under setting [2].
For `NC1CCN(c2c(F)cc3c(=O)c(C(=O)O)cn(C4CC4)c3c2Cl)C1` (centres undefined) the same measures were 99.8% (active) and 100%.
For `O=C(C[n+]1cc(-c2ccc(Cl)cc2)n2c1CCC2)N1c2ccccc2Sc2ccccc21`, the inhibition by setting is: under setting [1], 10.7% (inactive); under setting [2], 3.46%.
For `CC(C)(C)c1ccc(OCCN2C(=O)C(=O)c3cc(Br)ccc32)cc1`, in that order: -0.55% (inactive) and -12%.
Take `Cc1ccc(Nc2nc(N3CCN(C)CC3)nc(N)c2[N+](=O)[O-])cc1C`: the inhibition under setting [1] was 61.4% (active) and the inhibition under setting [2] was found to be 61.7%.
As for `CCOC(=O)CSc1nc(N)c(C#N)c(-c2cccs2)c1C#N`, the inhibition under setting [1] is -3.66% (inactive) and the inhibition under setting [2] is 10.2%.
For `COc1ccc(-c2c(C)oc3cc(OCC(=O)OC(C)C)ccc3c2=O)cc1OC` the same measures were 13.8% (active) and 67.7%.
Regarding `CCCC(=O)Nc1cccc(-c2nc3ccccc3c(=O)o2)c1`, the inhibition by setting is: under setting [1], 29.1% (active); under setting [2], 52%.
For `COc1ccc(C(=O)Oc2ccc(C(=O)OCc3ccccc3)cc2)cc1OC`, in that order: 3.52% (inactive) and -20.9%.
For `COc1ccc(OC)c(NC(=O)c2cc3cc(Cl)ccc3oc2=O)c1` the same measures were 12.1% (inactive) and 21.1%.
For `CCCCNC(=O)COC(=O)c1cc(Br)ccc1Cl` the same measures were 11.3% (active) and 63.4%.
Turning to `Cc1ccccc1Nc1nc(-c2ccccn2)cs1`, the inhibition is 87.2% (active) under setting [1] and 92.7% under setting [2].
For the molecule `CC(=N/N=C1\NC(=O)C(Cc2ccc(F)cc2)S1)c1ccc(Cl)cc1` (centres undefined), the inhibition runs as follows: under setting [1], 8.19% (inactive); under setting [2], -27.8%.
For `CN1CCC(O)(c2cccs2)C(C(=O)c2cccs2)C1` (centres undefined), in that order: 100% (active) and 98.7%.
For `CCOC(=O)CCc1c(C)c(C#N)c2[nH]c3ccccc3n2c1=O`, in that order: 98.3% (active) and 96.2%.
For `Clc1ccc(SCCCn2ccnc2)cc1`, in that order: 100% (active) and 99.6%.
Turning to `CN1CCN(C(=S)NC(=O)c2ccc(-c3ccccc3)cc2)CC1`, the inhibition was 0.913% (inactive) under setting [1] and -8% under setting [2].
For `CC1(C)C=Cc2c(nc3ccccc3c2NCc2ccccc2)C1`, in that order: 16.7% (active) and 35.8%.
For `c1ccc(CCNc2nc(-c3ccccn3)cs2)cc1` the same measures were 87.2% (active) and 86.6%.
For `CCOC(=O)C(Oc1ccc2oc(C)c(C(=O)OC)c2c1)c1ccccc1` (centres undefined), in that order: -0.568% (inactive) and -19.6%.
With `CCOC(=O)COc1ccc(S(=O)(=O)Nc2c(C)cccc2CC)cc1`, the inhibition by setting is: under setting [1], 53% (active); under setting [2], 92.2%.
For `CCOC(=O)CSc1nnc(-c2ccc(Cl)cc2Cl)o1`, in that order: 78.6% (active) and 85.5%.
For `CCCC(=O)N1CCN(c2ccc(NC(=O)c3ccc(-c4ccc(Cl)cc4)o3)cc2Cl)CC1`, in that order: 0.329% (inactive) and -21.3%.
Turning to `Cc1ccc(-n2c(=O)oc3ccc(Cl)cc3c2=O)cc1Cl`, the inhibition by setting is: under setting [1], 100% (active); under setting [2], 101%.
For `COCCCNC(=O)c1c(NC(=O)c2ccccc2OC)sc2c1CCCC2`, in that order: 2.12% (inactive) and -22.4%.
For `O=C(c1ccc(Cl)cc1)C1CCCN(Cc2cnn(-c3ccccc3)c2)C1` (centres undefined), in that order: 1.81% (inactive) and -16.6%.
For `O=C(NNc1nc2c(F)cc(F)cc2s1)c1coc2ccccc2c1=O`, in that order: -0.752% (inactive) and -17.4%.
In the case of `O=C(Nc1nnc(-c2ccco2)o1)c1cccs1`, the inhibition under setting [1] was 17.8% (active) and the inhibition under setting [2] stood at 40.1%.
Consider `CCCOc1ccccc1-c1nc(SCC(=O)OCC)n[nH]1`, for which the inhibition was 2.36% (active) under setting [1] and 37.9% under setting [2].
For `COc1cccc(NC(=O)CSc2nnc(-c3ccc(Br)cc3)o2)c1` the same measures were 17.3% (inactive) and 19.2%.
For `O=Cc1ccc2oc3nc4n(c(=O)c3c(=O)c2c1)CCCS4` the same measures were 96.9% (active) and 95.6%.
For `N#CCCN(Cc1ccccc1)C(=S)NC(=O)c1ccccc1`, in that order: -2.05% (inactive) and 0.14%.

A word on the inhibition: it is the change of the read-out against control, counted positive when it falls.
